Data on 13 compounds can be found in PubChem BioAssay (NCI).

This is part of a sample that, as a whole, favours compounds with a hit. Of some 83,000 tested, about 20% had one in any assay.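 Single-concentration screen, 48 h exposure, 96-well plates. Endpoint: percent growth. Below 10 = active.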 Values without a mark were called inactive. Active and inactive are the calls of the source.

Experiment in all cases: NCI-60 one-dose screen, 48 h (100 = growth as untreated, 0 = no growth, -100 = all killed)
Holding throughout (details): 10 µM unless noted

The test system of assay [1] is DU-145 prostate.
The test system of assay [2] is K-562 leukemia.
Assay [3] deals with MALME-3M melanoma.
The test system of assay [4] is MDA-MB-231 breast.
For assay [5], the system named is RXF 393 renal.
The subject of assay [6] is SF-268 CNS.
Assay [7] deals with SF-295 CNS.
In assay [8] the test system is SF-539 CNS.
Assay [9] deals with UACC-257 melanoma.
Assay [10] relates to M14 melanoma.

For `CCCCNc1ccc(C#N)c(OCCN(CC)CC)c1`, the growth in assay [1] is 113%; in [2] it was 86%; in [3], 109%; in assay [4], 99.3%; in [5] it was 103%; in [6], 103%. The growth in assay [7] was 107%; in [8] it was 111%; in [9], 114%; in assay [10], 104%.

For the compound `COc1cc(-c2nc(SCC(C)C)nc(Nc3cccc4ccccc34)c2C#N)cc(OC)c1OC`, the growth was 94.4% in [1]; 57% in assay [2]; 87.7% in [3]; 57.1% in assay [4]; 119% in assay [5]; 92.6% in [6]. In addition, the growth was 101% in [7], 101% in [8], 106% in assay [9] and 103% in [10].

As to `O=C(Nc1ccc(NC(=O)c2cc(=O)[nH]c3ccccc23)cc1)Nc1cccc(C(F)(F)F)c1`, the growth in [1] was 76.2%; in [2] it was 53%; in [3], 31.7%; in assay [4], 26.7%; in assay [5], 108%; in assay [6], 50.7%. The growth in [7] is 74.5%; in [8] it was 50.1%; in assay [9] it was 80.5%; in assay [10], 69.9%.

Regarding `COC(=O)c1c2c(c(C)[n+]([O-])c1C)C(=O)C=C(NCc1ccc(OC)cc1)C2=O`, the growth is -83.7% (active) in [1]; 0.821% (active) in assay [2]; -97.4% (active) in [3]; -6.3% (active) in assay [4]; -32.7% (active) in [5]; -22.4% (active) in assay [6]. In addition, the growth in [7] is -62.5% (active); in [8], -80.7% (active); in assay [9], -77% (active); in [10], -84.6% (active).

`O=C(NCc1ccccc1)Nc1ccccc1CNc1nc(Nc2ccc(OCCN3CCCC3)cc2)ncc1Cl`: the growth is 78.4% in [1]; 64.5% in [2]; 90.7% in [3]; 97% in assay [4]; 79.4% in [5]; 83.2% in [6]. The growth in assay [7] was 95.5%; in [8], 92.4%; in assay [9], 102%; in [10], 99.7%.

Take `Cc1c(-n2nnc(-c3nc4ccccc4s3)c2N)c(=O)n(-c2ccccc2)n1C`: the growth in [1] is 115%; in [2] it was 102%; in assay [3], 97.6%; in assay [4], 113%; in assay [5], 121%; in [6], 99.8%. The growth in assay [7] is 103%; in assay [8] it was 92.2%; in assay [9], 102%; in assay [10] it was 110%.

As for `CCCC(=O)NC(c1ccc2c(c1)OCO2)c1ccc2cccnc2c1O` (stereo not given), the growth in [1] was 36.5%; in assay [2] it was 7.6% (active); in assay [3], 13.4%; in assay [4], 31.2%; in [5], 18.3%; in [6], 15.8%. Also, the growth in assay [7] is 13.9%; in assay [8], 9.93% (active); in assay [9], 19.1%; in [10], 4.9% (active).

Take `COc1ccc(CC(C#N)c2cc3ccccc3[nH]2)cc1` (stereo not given): the growth in assay [1] was 101%; in assay [2], 80.5%; in assay [3], 89.3%; in assay [4], 82.3%; in [5], 94.1%; in assay [6] it was 90.7%. Also, the growth in assay [7] was 94.1%; in [8], 97.5%; in assay [9], 94.3%; in assay [10], 84.2%.

As for `CC(=O)OC[C@]12CCC(C)(C)C[C@H]1[C@@]1(O)[C@H](O)C[C@@H]3[C@@]4(C)CCCNC(C)(C)[C@@H]4CC[C@@]3(C)[C@]1(C)CC2`, the growth in [1] is 111%; in assay [2], 106%; in assay [3] it was 106%; in [4], 103%; in assay [5] it was 117%; in [6], 106%. Besides, the growth in [7] was 102%; in assay [8], 103%; in assay [9], 101%; in [10], 92.4%.

Turning to `Cc1cc(=O)[nH]c2c(C#N)cnn12`, the growth in [1] was 104%; in [2], 103%; in assay [3] it was 98.9%; in assay [4] it was 104%; in assay [5], 110%; in assay [6], 99.9%. For the same compound, the growth in assay [7] was 101%; in [8], 101%; in [9] it was 96.7%; in assay [10], 105%.

Turning to `CN(C)C1CCN(Cc2ccc(NC(=O)c3cncc(C#Cc4cnc(N)c5ncccc45)c3)cc2C(F)(F)F)CC1`, the growth in [1] was 64.1%; in assay [2], 1.29% (active); in assay [3], -63.1% (active); in assay [4], 2.48% (active); in [5], 19.4%; in assay [6] it was 81.3%. Besides, the growth in assay [7] is 93.9%; in assay [8], 59.6%; in [9], 15.5%; in assay [10], -73.6% (active).

Regarding `Cn1c(-c2ccc(Br)cc2)c(O)c(=O)c2c(F)cccc21`, the growth in assay [1] was 54.4%; in [2] it was 100%; in assay [3], 55.2%; in assay [4], 54.5%; in [5] it was 66.1%; in [6] it was 47%. Moreover, the growth in assay [7] is 48.4%; in assay [8], 57.4%; in assay [9], 71.4%; in [10], 50.6%.

Regarding `Cc1ccc(/C=N/Nc2nc(Nc3ccccc3)nc(-n3nc(C)cc3C)n2)cc1`, the growth in assay [1] was 40.9%; in assay [2] it was 37.1%; in assay [3] it was 80.8%; in assay [4] it was 51.6%; in [5], 55.9%; in [6], 44%. The growth is -40.7% (active) in assay [7], 56.5% in [8], 54.2% in [9] and 42.9% in assay [10].
